Measured values taken from the supplement of paper PMC11624193, “Coupling cellular drug-target engagement to downstream pharmacology with CeTEAM” (Nature Communications, 2024).
Where a name gives a salt, the structure may show the parent alone. Unmarked numbers belong to inactive results.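 Rule for the calls: active = log2 fold change beyond 2 SD from the library mean after excluding viability outliers; inactive = within 2 SD.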

Target: PARP1 L713F-nLuc biosensor (HCT116) (UniProt P09874)
Experiment: PARP1 L713F-nLuc/akaLuc ratio relative to DMSO control (biosensor stabilization) (fold change); higher = more PARP1 biosensor stabilization (target engagement / stabilizer), active = hit call of the paper
Settings: stock concentration (mM; final µM = stock mM x 1): 10; 24 h

PARP1 L713F-nLuc biosensor (HCT116), sequence (P09874 whole entry L713F, looked up): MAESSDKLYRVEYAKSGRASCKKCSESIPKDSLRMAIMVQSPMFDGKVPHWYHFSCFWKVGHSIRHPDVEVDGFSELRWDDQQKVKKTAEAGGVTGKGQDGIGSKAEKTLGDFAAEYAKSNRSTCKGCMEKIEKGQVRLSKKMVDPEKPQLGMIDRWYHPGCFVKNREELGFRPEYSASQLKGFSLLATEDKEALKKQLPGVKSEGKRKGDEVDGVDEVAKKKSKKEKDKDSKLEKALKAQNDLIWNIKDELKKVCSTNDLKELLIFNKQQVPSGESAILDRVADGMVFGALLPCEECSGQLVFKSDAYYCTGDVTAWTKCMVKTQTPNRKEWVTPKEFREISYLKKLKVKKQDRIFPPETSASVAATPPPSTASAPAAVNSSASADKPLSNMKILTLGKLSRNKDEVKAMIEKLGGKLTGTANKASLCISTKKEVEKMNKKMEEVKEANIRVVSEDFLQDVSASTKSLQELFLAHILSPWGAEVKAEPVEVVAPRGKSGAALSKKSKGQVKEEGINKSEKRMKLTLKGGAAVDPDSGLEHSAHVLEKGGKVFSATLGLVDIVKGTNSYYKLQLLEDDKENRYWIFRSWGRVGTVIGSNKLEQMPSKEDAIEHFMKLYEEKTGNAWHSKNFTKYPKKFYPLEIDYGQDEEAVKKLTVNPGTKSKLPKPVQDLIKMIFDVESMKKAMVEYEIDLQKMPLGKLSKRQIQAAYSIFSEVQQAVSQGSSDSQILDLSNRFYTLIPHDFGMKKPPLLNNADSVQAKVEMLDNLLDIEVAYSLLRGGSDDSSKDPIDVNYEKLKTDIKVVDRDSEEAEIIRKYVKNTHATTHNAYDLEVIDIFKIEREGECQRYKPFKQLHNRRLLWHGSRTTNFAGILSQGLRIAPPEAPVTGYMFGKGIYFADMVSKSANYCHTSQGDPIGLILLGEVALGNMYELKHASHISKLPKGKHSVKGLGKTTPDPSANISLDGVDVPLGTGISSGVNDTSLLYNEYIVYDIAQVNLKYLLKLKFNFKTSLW

Row | SMILES | PARP1 L713F-nLuc/akaLuc ratio
1 | CCc1cc2c(cc1N1CCC(N3CCOCC3)CC1)C(C)(C)c1[nH]c3cc(C#N)ccc3c1C2=O | 2.06
2 | Cc1nc(N)sc1-c1ccnc(Nc2ccc(N3CCOCC3)cc2)n1 | 0.726
3 | CCCC(=O)c1c(O)c(Cc2c(O)c(Cc3c(O)c(C)c(OC)c(C(=O)CCC)c3O)c(O)c(C(=O)[C@@H](C)CC)c2O)c(O)c(C)c1OC [Agrimol B] | 1.14
4 | O=c1[nH]c(N2CCC3(CC2)CN(CCO)c2cc(F)cc(F)c23)nc2c1CCCC2 | 0.755
5 | C[C@@H](COCCC(=O)N1CCN(c2ncc(C(F)(F)F)cn2)CC1)Nc1cn[nH]c(=O)c1C(F)(F)F | 2.09
6 | CC(=O)Nc1cccc(-n2c(=O)n(C3CC3)c(=O)c3c(Nc4ccc(I)cc4F)n(C)c(=O)c(C)c32)c1 | 0.502
7 | CNc1nc(NC2CCN(Cc3ccc4c(cc(C#N)n4CC45CC(NC=O)(C4)C5)c3C)CC2)c2cc(CC(F)(F)F)sc2n1 | 1.38
8 | CC1(N)CCN(c2cnc(-c3cccc(Cl)c3Cl)c(N)n2)CC1 [SHP099 dihydrochloride] | 0.78
9 | COc1ccc2c(c1)c(C(=O)Nc1cc(C(=O)OC(C)(C)C)ccc1F)cn2C(C)=O | 0.714
10 | Cc1cc(C)c(CNC(=O)c2cc(-c3ccc(CN4CCOCC4)cc3)cc3c2cnn3C2CCCC2)c(=O)[nH]1 | 1.16
11 | N#Cc1c(O)c2c(-c3ccc(-c4ccccc4O)cc3)csc2[nH]c1=O | 0.692
12 | C=CC(=O)Nc1cccc(Nc2nc(Nc3ccc(N4CCN(C(C)=O)CC4)cc3OC)ncc2C(F)(F)F)c1 [Rociletinib (CO-1686, AVL-301)] | 0.886
13 | CC1Oc2cc(cnc2N)-c2c(nn(C)c2C#N)CN(C)C(=O)c2ccc(F)cc21 (stereo not drawn) | 1.13
14 | O=C(Nc1ccc(Cl)cc1)c1cc2ccccc2cc1O [Naphthol AS-E] | 1.09
15 | COc1cc(/C=C/C(=O)CC(=O)/C=C/c2ccc(O)c(OC)c2)ccc1O [Curcumin] | 1.12
16 | NC(=O)/C(=C/n1cnc(-c2cc(C(F)(F)F)cc(C(F)(F)F)c2)n1)c1cncnc1 [Eltanexor (KPT-8602)] | 0.767
17 | Cc1cc(N2C[C@@H](C)N[C@@H](C)C2)ncc1-c1ccc(-c2nc3c(ccn3C)c(=O)[nH]2)cc1 | 1.15
18 | Cc1ccc2[nH]c3c(c2c1)CCCC3C(N)=O (stereo not drawn) | 1.25
19 | C[C@@H]1O[C@@H](O[C@H]2[C@H](OC(=O)[C@]34CCC(C)(C)C[C@H]3C3=CC[C@@H]5[C@@]6(C)C[C@H](O)[C@H](O[C@@H]7O[C@H](CO)[C@@H](O)[C@H](O)[C@H]7O)C(CO)(CO)[C@@H]6CC[C@@]5(C)[C@]3(C)C[C@H]4O)OC[C@H](O)[C@@H]2O)[C@H](O)[C@H](O)[C@H]1O[C@@H]1OC[C@@H](O)[C@H](O[C@@H]2OC[C@](O)(CO)[C@H]2O)[C@H]1O [Platycodin D] | 0.771
20 | CO[C@H]1C(=O)[C@]2(C)[C@@H](OC)C[C@H]3OC[C@@]3(OC(C)=O)[C@H]2[C@H](OC(=O)c2ccccc2)[C@]2(O)C[C@H](OC(=O)[C@H](O)[C@@H](NC(=O)OC(C)(C)C)c3ccccc3)C(C)=C1C2(C)C [Cabazitaxel] | 1.2
21 | OC1CCC(Nc2ncc3nc(Nc4c(F)cc(F)cc4F)n([C@H]4CCOC4)c3n2)CC1 (stereo partly drawn) [Tanzisertib(CC-930)] | 1.11
22 | CNCCN(C)Cc1c[nH]nc1-c1ccc(O[C@H]2C[C@H](OCCC3CCOCC3)C2)cc1 | 0.64
23 | C=CC(=O)Nc1cccc(Oc2nc(Nc3ccc(N4CCN(C)CC4)cc3)nc3ccsc23)c1 | 1.03
24 | O=C(NC[C@H](O)CN1CCc2ccccc2C1)c1ccnc(NC2CCC2)c1 | 0.738
25 | Cc1cc(F)c(C(=O)Nc2cccc(-c3nncn3C(C)C)n2)cc1-n1cnc(C2CC2)c1 [Selonsertib (GS-4997)] | 0.908
26 | CCCS(=O)(=O)N[C@H]1C[C@@H](N(C)c2ncnc3[nH]ccc23)C1 [Abrocitinib] | 0.869
27 | Cn1cnc2c(F)c(Nc3ccc(Br)cc3F)c(C(=O)NOCCO)cc21 | 0.546
28 | Cc1cc(Nc2cc(N3CCN(C)CC3)nc(Nc3ccc([N+](=O)[O-])cc3)n2)n[nH]1 | 1.52
